Test results as given in PubChem BioAssay (NCATS).
Calls of active or inactive are those of the source. Calls follow the shape of the full dose curve.

Experiment: qHTS drug screen for cell cycle checkpoint inhibitors in PARPi-resistant BRCA-mutant ovarian cancer cell lines. (AID 1963452)
Settings: PEO1/OlaR viability, CellTiter-Glo luminescence, 96 h; for Z-AUC: stronger effect = lower value
Description: Women's Malignancies Branch, Center for Cancer Research (CCR),
National Cancer Institute (NCI), National Institutes of Health (NIH), Bethesda, MD
Poly (ADP-ribose) polymerase inhibitors (PARPis) have changed the treatment paradigm in breast cancer gene (BRCA) - mutant high-grade serous ovarian carcinoma (HGSC). However, most patients eventually develop resistance to PARPis, highlighting an unmet need for improved therapeutic strategies. Using high-throughput drug screens, we identified ataxia telangiectasia and rad3-related protein/checkpoint kinase 1 (CHK1) pathway inhibitors as cytotoxic and further validated the activity of the CHK1 inhibitor (CHK1i) prexasertib in PARPi-sensitive and -resistant BRCA-mutant HGSC cells and xenograft mouse models. CHK1i monotherapy induced DNA damage, apoptosis, and tumor size reduction. We then conducted a phase 2 study (NCT02203513) of prexasertib in patients with BRCA-mutant HGSC. The treatment was well tolerated but yielded an objective response rate of 6% (1 of 17; one partial response) in patients with previous PARPi treatment. […] BRCA reversion mutation in previously PARPi-treated BRCA-mutant patients was not associated with resistance to CHK1i.
Among others, 1082 oncology drugs, both approved and investigational, were prioritized based on their status in clinical trial development. […] Drugs with average Z-AUC values less than -1.0 in all three cell lines were classified as "hits" resulting in 151 oncology drug hits. The screen also confirmed cross-resistance between olaparib and other PARPis (rucaparib, niraparib, and talazoparib) in PARPi-resistant PEO1/OlaR and PEO4.
[1] G. L. Lin, K. M. Wilson, M. Ceribelli, B. Z. Stanton, P. J. Woo, S. Kreimer, E. Y. Qin, X. Zhang, J. Lennon, S. Nagaraja, P. J. Morris, M. Quezada, S. M. Gillespie, D. Y. Duveau, A. M. Michalowski, P. Shinn, R. Guha, M. Ferrer, C. Klumpp-Thomas, S. Michael, C. McKnight, P. Minhas, Z. Itkin, E. H. Raabe, L. Chen, R. Ghanem, A. C. Geraghty, L. Ni, K. I. Andreasson, N. A. Vitanza, K. E.Warren, C. J. Thomas, M. Monje, Therapeutic strategies for diffuse midline glioma from high-throughput combination drug screening. Sci. Transl. Med. 11, (2019).
[2] T. M. Yamamoto, A. McMellen, Z. L. Watson, J. Aguilera, R. Ferguson, E. Nurmemmedov, T. Thakar, G. L. Moldovan, H. Kim, D. M. Cittelly, A. M. Joglar, E. P. Brennecke, H. Wilson, K. Behbakht, M. J. Sikora, B. G. Bitler, Activation of Wnt signaling promotes olaparib resistant ovarian cancer. Mol. Carcinog. 58, 1770 - 1782 (2019).
PROTOCOL TABLE (as described by Inglese J, Shamu CE and Guy RK. 2007)
SEQUENCE No. (e.g., 1, 2, 3, etc.); […] (e.g., Cells, Incubation, Reagent, etc.); VALUE; DESCRIPTION.
1; Compounds; 20nL; 1536-well white tissue culture-treated plates.
2; Cells; 5 uL; PEO1, PEO4, and PEO1/OlaR cells at 600 cells per well.
3; Incubation; 96 hr; 37C, 95% humidity, 5% CO2.
4; Reagent; 3 uL; CellTiter-Glo (Promega).
5; Incubation; 15 min; room temperature.
6; Detection; Luminescence, PHERAstar (BMG Labtech) plate reader.
NOTES (numbers refer to Sequence numbers above)
1. MIPE 5.0 compounds were acoustically dispensed by Echo Acoustic Liquid Handler (Beckman Coulter Life Sciences). Each compound was plated at an 11-point concentration range with 1:3 dilution. Bortezomib, a proteasome inhibitor (final concentration, 20 uM), was used as a positive.
2. PEO1, PEO4, and PEO1/OlaR were trypsinized and dispensed in 5 uLof growth medium using a Multidrop Combi dispenser at a density of 600 cells per well to allow compounds to be present during the exponential growth phase.
3. Plates were incubated for 96 hours at standard incubator conditions and covered by a stainless steel gasketed lid to prevent evaporation.
4. Three microliters of CellTiter-Glo (Promega) were added to each well.
5. Plates were incubated at room temperature for 15 min with a stainless-steel lid in place.
6. Luminescence readings were taken using PHERAstar (BMG Labtech). […]

[1] = measured here: PEO1 parental Z-AUC
Potency is read from the fitted curve at half-maximal effect.

| Structure (SMILES) | Potency | Z-AUC [1] | Z-AUC (measured here: PEO4 Z-AUC) | Z-AUC |
| --- | --- | --- | --- | --- |
| Cc1cnc(Nc2ccc(OCCN3CCCC3)cc2)nc1Nc1cccc(S(=O)(=O)NC(C)(C)C)c1 | 1950 nM (active) | -1.63 | -1.56 | – |
| Cc1cc(-c2ccc(CC(=O)Nc3ccc(-c4cccnc4)cc3)cc2)ccn1 | – | 0.679 | 0.307 | 1.38 (inactive) |
| Cc1n[nH]c(C)c1Cc1sc2c(c1C(=O)N1C[C@H](O)CO1)c(=O)n(C)c(=O)n2CC(C)C | – | -0.977 | -0.228 | -0.106 (inactive) |
| OCCn1cc(-c2cnc3nnn(Cc4ccc5ncccc5c4)c3n2)cn1 | – | 0.0266 | 0.506 | -0.182 (inactive) |
| CCN(CC)CCCC(C)Nc1ccnc2cc(Cl)ccc12 (configuration not stated) | – | 0.505 | 0.615 | 0.106 (inactive) |
| O=C1CCc2cc(OCCCCc3nnnn3C3CCCCC3)ccc2N1 | – | -0.972 | -0.778 | -1.35 (inactive) |
| CC(C)(C)OC(=O)CN(Cc1ccc(Cl)cc1)Cc1ccc([N+](=O)[O-])s1 | – | 0.527 | 0.345 | 0.709 (inactive) |
| COc1ccc(CC2=NN3C([C@@H](CCc4ccccc4)[C@@H](C)O)=NC(C)C3C(=O)N2)cc1OC (some centres not stated) | – | 0.752 | 0.704 | -0.34 (inactive) |
| O=NN(CCCl)C(=O)NCCCl | – | 0.83 | 0.781 | 0.732 (inactive) |
| O=C(Nc1ccc(F)c(C(F)(F)F)c1)Nc1nnc(-c2ccncc2)s1 | – | -0.821 | -0.018 | -0.226 (inactive) |
| COc1ccc(CCN2CCN(CCCc3ccccc3)CC2)cc1OC | – | -0.141 | -0.419 | -0.614 (inactive) |
| C[C@@H]1CN(Cc2ccc(F)cc2)[C@@H](C)CN1C(=O)c1cc2c(C(=O)C(=O)N(C)C)cn(C)c2cc1Cl | – | 0.03 | 0.299 | 0.142 (inactive) |
| CCc1ccc(CCOc2ccc(CC3SC(=O)NC3=O)cc2)nc1 (configuration not stated) | – | 0.268 | 0.973 | 0.827 (inactive) |
| O=C(c1cc(Cc2n[nH]c(=O)c3ccccc23)ccc1F)N1CCN(C(=O)C2CC2)CC1 | – | -0.378 | 0.0684 | 0.491 (inactive) |
